Six1-Eya2 blk = blocks human Six1 binding to Eya2. AlphaScreen GST-Six1/His-Eya2 binding, biochemical; stronger effect = lower value. activity change, % (test concentration not listed). hit rate 0.56% among 360,000. AID 651725; in the data active = activity change below about -65%; inconclusive = mostly about -30% to -63%; also: % is scaled to controls: 0 for no effect and ±100 for the full control effect
Target sequence (O00167 whole entry, looked up): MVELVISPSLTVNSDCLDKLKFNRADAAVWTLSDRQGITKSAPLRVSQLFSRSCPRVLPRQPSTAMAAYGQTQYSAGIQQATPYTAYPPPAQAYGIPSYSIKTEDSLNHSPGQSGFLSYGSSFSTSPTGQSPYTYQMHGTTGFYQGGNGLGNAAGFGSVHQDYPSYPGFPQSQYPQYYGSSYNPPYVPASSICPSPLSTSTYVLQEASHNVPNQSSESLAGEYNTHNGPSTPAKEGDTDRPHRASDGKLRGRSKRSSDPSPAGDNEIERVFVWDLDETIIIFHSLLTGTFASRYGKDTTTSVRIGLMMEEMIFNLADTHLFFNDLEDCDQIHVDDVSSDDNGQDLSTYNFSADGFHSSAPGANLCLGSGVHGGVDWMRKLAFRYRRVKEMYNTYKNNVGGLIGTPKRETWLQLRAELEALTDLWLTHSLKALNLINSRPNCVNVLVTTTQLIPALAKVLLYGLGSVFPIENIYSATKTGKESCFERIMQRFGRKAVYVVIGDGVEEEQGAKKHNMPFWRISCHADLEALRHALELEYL
Target sequence (Q15475 whole entry, looked up): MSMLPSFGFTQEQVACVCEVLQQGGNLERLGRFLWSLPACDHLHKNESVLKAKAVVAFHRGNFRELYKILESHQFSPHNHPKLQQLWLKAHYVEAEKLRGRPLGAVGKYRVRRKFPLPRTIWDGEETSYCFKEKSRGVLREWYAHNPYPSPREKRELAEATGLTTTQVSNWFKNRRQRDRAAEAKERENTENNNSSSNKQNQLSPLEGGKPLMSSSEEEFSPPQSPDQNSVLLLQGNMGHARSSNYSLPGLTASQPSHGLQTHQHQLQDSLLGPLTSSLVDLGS
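Homogeneous AlphaScreen proximity assay pairing GST-Six1 with His-tagged Eya2 (added as 5X mix: 250 nM and 500 nM) in 50 mM Tris pH 8.0, 300 mM NaCl, 1 mM TCEP. Glutathione donor and nickel acceptor beads; 1 h, 37 °C, dark.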
BAZ2B block = blocks human BAZ2B. Q9UIF8. AlphaScreen BAZ2B-H3K14Ac peptide displacement. Potency, µM (series often up to 114 µM), for the others: top-dose activity change, negative = inhibition, hits mostly inhibitors. hit rate 4.4% among 360,000. AID 504333; also: potency is read from the fitted curve at half-maximal effect; % is scaled to controls: 0 for no effect and ±100 for the full control effect; nearly all actives have a fitted effect of over 60% in size
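AlphaScreen displacement: compounds (up to 110uM) incubated 30 min at room temperature with a preformed 50 nM BAZ2B/50 nM biotinylated H3K14Ac peptide complex in PBS pH 7.4 with Tween-20. Donor and acceptor beads at 10 ug/mL final added, 20 min light-protected before reading.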
HP1b binding inh = HP1-beta chromodomain-methylated histone interaction inhibition | P83916 | AlphaScreen HP1-beta / biotin-H3K9me3 peptide binding | Potency, µM (series often up to 114 µM), for inactives: at the top dose activity change, negative = inhibition, actives largely listed as inhibitors | hit rate 0.56% among 390,000 | AID 540317; also: potency is read from the fitted curve at half-maximal effect; nearly all actives have a fitted effect of over 70% in size
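AlphaScreen: HP1-beta (50 nM) preformed 30 min with biotin-H3(1-18)K9me3 peptide (50 nM) in PBS pH 7.4, 0.01% Tween-20. Compound added for 30 min at RT, then streptavidin donor/nickel chelate acceptor beads (10 ug/mL) for 30 min.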
CtBP-E1A inh = inhibitors of CtBP/E1A interaction; AlphaScreen GST-E1A/His-CtBP binding, 1536-well; stronger effect = lower value; activity change, % (test concentration not listed); hit rate 0.49% among 340,000; AID 651724; in the data active = activity change below about -65%; inconclusive = mostly about -30% to -63%; also: % is scaled to controls: 0 for no effect and ±100 for the full control effect
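Protein mix (5X: 125 nM each GST-E1A, His-CtBP) was incubated with pinned compound 2 h at 37 deg C in dark, in 50 mM Tris pH 8.0 buffer with 300 mM NaCl. Glutathione donor and nickel acceptor beads followed; AlphaScreen signal read after 1 h.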
G9a inh = blocks human histone lysine methyltransferase G9a; Q96KQ7; G9a H3K9 monomethylation, AlphaScreen, 2 h; Potency, µM (highest dose often 102 µM), without a hit: at the highest dose activity, negative = inhibition, most hits filed as inhibitors; hit rate 8.8% among 350,000; AID 504332; also: potency is read from the fitted curve at half-maximal effect; % is scaled to controls: 0 for no effect and ±100 for the full control effect; nearly all actives have a fitted effect of over 75% in size
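Readings reflect AlphaScreen signal from monomethyl-H3K9 antibody detection. HMT at 20 nM; substrate b-H3K9 500 nM; cofactor SAM 20 uM; 2 h RT reaction; compounds tested as titrations in qHTS with 15 min preincubation.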
JMJD2A Tudor inh = inhibitors of human JMJD2A Tudor domain | Potency, µM (doses to about 114 µM), for inactives: top-dose activity change, negative = inhibition, hits mostly inhibitors | AID 504339 | AlphaScreen JMJD2A-Tudor / H3K4me3 peptide binding | O75164 | hit rate 4.4% among 390,000; also: potency is read from the fitted curve at half-maximal effect; % is scaled to controls: 0 for no effect and ±100 for the full control effect; nearly all actives have a fitted effect of over 50% in size
* hit, by the source's call; [ ] = another dose, or the depositor's remark. Shown are actives, neighbours in structure and some others; about 10% of the full set was active somewhere. Unless noted, calls follow the shape of the dose curve; as a rule, active = well fitted inhibition curve with a large enough effect; inconclusive = small, poorly fitted or top-dose-only effect; inactive = no such curve, though single readings can be large or run the other way.

Screening COc1ccc(-c2c(=O)n(OCc3ccccc3[N+](=O)[O-])c3ccccc3[n+]2[O-])c(OC)c1 returned Six1-Eya2 blk -6, BAZ2B block -32%, HP1b binding inh -2%, CtBP-E1A inh -1, G9a inh 45µM* and JMJD2A Tudor inh -28%.
`Cn1c(=O)[nH]c(=O)c2c1nc(N1CCCCC1)n2C/C=N/Nc1ccc(C(=O)O)cc1` gave Six1-Eya2 blk 4, BAZ2B block -18%, HP1b binding inh 36%, CtBP-E1A inh 4, G9a inh 71µM* and JMJD2A Tudor inh -4%[11.4 µM].
Cc1cc(Cl)ccc1NC(=O)CN1C(=O)C(=O)c2ccccc21 was read as BAZ2B block -1%, HP1b binding inh 18%, G9a inh 6%[59 µM] and JMJD2A Tudor inh -8%.
Screening COc1cccc(C2CC(c3ccc(C)cc3)=NN2C(=O)c2ccccc2F)c1OC (centres undefined) returned Six1-Eya2 blk -18, BAZ2B block -7%, HP1b binding inh 20%, G9a inh 22% and JMJD2A Tudor inh -27%.
Screening CN(C)CCCC1Sc2ccccc2Sc2ccccc21 (centres undefined) returned Six1-Eya2 blk 0, HP1b binding inh 71µM*, CtBP-E1A inh -5 and JMJD2A Tudor inh 20µM*.
`COc1ccc(-c2cc(-c3ccccc3)c(C#N)c(SCC(O)CS(=O)(=O)Cc3ccccc3)n2)cc1` (centres undefined) gave BAZ2B block -1%, HP1b binding inh 46%, G9a inh -3%[59 µM] and JMJD2A Tudor inh -1%.
COc1ccc2nc(N(Cc3cccnc3)C(=O)C3CCCCC3)sc2c1 was read as BAZ2B block -14%, HP1b binding inh 30%, G9a inh -22%[59 µM] and JMJD2A Tudor inh -12%.
Cc1ccc(S(=O)(=O)N2CCN(CC(=O)N/N=C/c3ccccc3OCC(=O)O)CC2)cc1 was read as Six1-Eya2 blk 3, BAZ2B block -14%, HP1b binding inh 14%, CtBP-E1A inh 8 and JMJD2A Tudor inh 40µM*.
Screening Cc1cc(C)nc(NS(=O)(=O)c2ccc(NS(=O)(=O)c3ccc(C#N)cc3)cc2)n1 returned Six1-Eya2 blk -16, BAZ2B block -18%, HP1b binding inh 12%, CtBP-E1A inh -4, G9a inh inconclusive and JMJD2A Tudor inh 5%.
`Cc1cc(C)c(NC(=O)C2CCCCN2C)c(C)c1` (centres undefined) gave Six1-Eya2 blk 4, BAZ2B block inconclusive, HP1b binding inh 25%, CtBP-E1A inh 12, G9a inh 89µM* and JMJD2A Tudor inh -14%.
For COc1cc(NC(=O)CN(c2ccc(C)cc2)S(=O)(=O)c2cccc3nonc23)cc(OC)c1 the results were HP1b binding inh 8%, G9a inh inconclusive and JMJD2A Tudor inh inconclusive.
Screening COC(=O)CCn1cnc2onc(-c3cc(F)cc(F)c3)c2c1=O returned BAZ2B block -1%, HP1b binding inh 35%, G9a inh 9%[59 µM] and JMJD2A Tudor inh -6%.
For Cc1ccc(-c2[nH][nH]c(=O)c(=O)c2N=Nc2ccccc2)cc1 the results were Six1-Eya2 blk 4, BAZ2B block -30%, HP1b binding inh inconclusive, CtBP-E1A inh 7, G9a inh 45µM* and JMJD2A Tudor inh -14%[11.4 µM].
`COc1cc(CNCc2ccccn2)ccc1OCc1ccc(Cl)cc1Cl` gave Six1-Eya2 blk -25, BAZ2B block inconclusive, HP1b binding inh 5%, CtBP-E1A inh -28, G9a inh 40%[12.7 µM] and JMJD2A Tudor inh inconclusive.
`CCOC(=O)N1CCN(C(=O)CN2C(=O)/C(=C\c3cccc(OC)c3)SC2=S)CC1` gave HP1b binding inh 11% and JMJD2A Tudor inh -21%.
For CC(=O)c1ccc(NC(=O)CSc2cn[nH]n2)cc1 the results were Six1-Eya2 blk -9, BAZ2B block -4%, HP1b binding inh 42%, CtBP-E1A inh -1, G9a inh inconclusive and JMJD2A Tudor inh 3%.
For COc1cc(NC(=O)CN2CCN(c3ccccn3)CC2)cc(OC)c1OC the results were Six1-Eya2 blk -9, BAZ2B block 4%, HP1b binding inh 2%, CtBP-E1A inh -11, G9a inh 45µM* and JMJD2A Tudor inh 0%.
For O=C(Nc1ccccc1C(=O)O)c1cccc(N2C(=O)c3ccccc3C2=O)c1 the results were Six1-Eya2 blk -14, BAZ2B block 3%, HP1b binding inh 9%, CtBP-E1A inh -3, G9a inh -11% and JMJD2A Tudor inh -8%.
`O=C1c2ccccc2-c2onc3ccc(NCc4ccco4)c1c23` gave Six1-Eya2 blk -85*, BAZ2B block 112%, HP1b binding inh inactive, CtBP-E1A inh -93*, G9a inh inactive and JMJD2A Tudor inh inconclusive.
Cc1nn(C(=O)c2ccccc2)c(C)c1Sc1ccc(Cl)cc1 was read as BAZ2B block 209%, HP1b binding inh 107%, G9a inh 163%[59 µM] and JMJD2A Tudor inh 106%.
O=S(=O)(Nc1ccc(Cl)cc1)c1ccc(N2CCOCC2)c(NC(=S)NCCN2CCOCC2)c1 was read as Six1-Eya2 blk 15, BAZ2B block inconclusive, HP1b binding inh inconclusive, CtBP-E1A inh -14, G9a inh 4.5µM* and JMJD2A Tudor inh 79µM*.
`Cc1ccc(Cl)cc1N(C)C(=O)c1cc2ccc3cccnc3c2[nH]1` gave BAZ2B block -39%[57.1 µM], HP1b binding inh -8%, G9a inh -32%[59 µM] and JMJD2A Tudor inh inconclusive.
O=c1[nH]cc(Cc2ccccc2)c(=O)[nH]1 was read as Six1-Eya2 blk -13 and CtBP-E1A inh 4.
For N#CC(Sc1ccccn1)c1ccc(Cl)cc1 (centres undefined) the results were Six1-Eya2 blk -18, BAZ2B block 7%, HP1b binding inh 13%, G9a inh 7.9µM* and JMJD2A Tudor inh -6%[11.4 µM].
For CCCCC(=O)c1ccc(O)cc1 the results were Six1-Eya2 blk 6, BAZ2B block -4%, HP1b binding inh 30%, CtBP-E1A inh 5, G9a inh inconclusive and JMJD2A Tudor inh -11%.
Screening CC(C)(C)c1ccc(OCC(=O)NCCN2CCCC2)cc1 returned Six1-Eya2 blk 0, BAZ2B block -4%, HP1b binding inh 18%, CtBP-E1A inh 0, G9a inh 1%[12.7 µM] and JMJD2A Tudor inh -2%.
For Cc1[nH]c2ccc(OCc3ccccc3)cc2c1CCN1C(=O)OC(C)(C)C1(C)O (centres undefined) the results were Six1-Eya2 blk 2, BAZ2B block inconclusive, HP1b binding inh -10%, CtBP-E1A inh -9, G9a inh 79µM* and JMJD2A Tudor inh inconclusive.

Screens (PubChem BioAssay)
